{"source": "PubChem BioAssay (NCATS)", "note": "Records with an inconclusive call do not appear. Calls of active or inactive are those of the source. Calls follow the shape of the dose curve; as a rule, active = well fitted inhibition curve with a large enough effect; inconclusive = small, poorly fitted or top-dose-only effect; inactive = flat fitted curve, though single readings scatter. % is scaled to controls: 0 for no effect and ±100 for the full control effect.", "data": [{"molecular_target": "Phospholipid hydroperoxide glutathione peroxidase GPX4 (Homo sapiens) (UniProt P36969)", "sequence (P36969 whole entry, looked up)": "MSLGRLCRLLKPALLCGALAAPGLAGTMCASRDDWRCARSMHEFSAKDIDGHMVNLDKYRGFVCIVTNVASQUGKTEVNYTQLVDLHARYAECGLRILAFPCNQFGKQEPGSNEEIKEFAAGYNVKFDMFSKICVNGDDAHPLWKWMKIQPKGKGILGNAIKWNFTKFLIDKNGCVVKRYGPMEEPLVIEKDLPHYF", "experiment": "Primary qHTS Assay for Inhibitors of Recombinant Selenoprotein Glutathione Peroxidase 4 (GPX4) (AID 1845192); also: nearly all actives have a fitted effect of over 65% in size", "conditions": "recombinant GPX4, GR-coupled NADPH fluorescence, 15 min; series mostly up to 27.8 µM; activity change, negative = inhibition: at the top concentration", "outline": "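GR-coupled assay: recombinant GPX4 preincubated 30 min with compound at room temperature; final 200 nM GPX4, 1 mM GSH, 0.5 mM cumene hydroperoxide, 0.5 mM NADPH, 100 nM GR, 0.01% BSA, pH 7.5 Tris. NADPH fluorescence (340/450 nm) read at 0 and 15 min.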", "values": [{"smiles": "CC(=O)/C=C/C1(O)C(C)=CC(=O)CC1(C)C", "note": "(configuration not stated)", "activity change, negative = inhibition": "-0.043% [at 50 µM] (inactive)"}, {"smiles": "N[C@@H](CC(=O)Nc1ccc(Oc2cc(F)c(F)cc2Br)cc1)C(=O)O", "activity change, negative = inhibition": "-9.42% [at 50 µM] (inactive)"}, {"smiles": "CC1=CC2=C(C)C(=O)C(C)(O)C(O)C2CO1", "note": "(configuration not stated)", "activity change, negative = inhibition": "-4.6% [at 50 µM] (inactive)"}, {"smiles": "CC(C)C1C(OC(=O)/C=C/c2ccccc2)CC2(C)OC2CCC2(C)OC2C1O", "note": "(configuration not stated)", "activity change, negative = inhibition": "4.13% (inactive)"}, {"smiles": "CCOC(=O)c1ccc(NC2CCCCC2)c(N)c1", "activity change, negative = inhibition": "-2.13% [at 50 µM] (inactive)"}, {"smiles": "OC[C@H]1O[C@@H](OCc2ccccc2)[C@H](O[C@@H]2OC[C@@H](O)[C@H](O)[C@H]2O)[C@@H](O)[C@@H]1O", "activity change, negative = inhibition": "-6.04% (inactive)"}, {"smiles": "CC(C)c1ccc2c(c1)C(O)CC1C(C)(CO)CCCC21C", "note": "(configuration not stated)", "activity change, negative = inhibition": "-7.58% [at 50 µM] (inactive)"}, {"smiles": "C/C=C/C=C/[C@@H]1O[C@](O)([C@H](CC)C(=O)NC/C=C/C=C(\\C)[C@@H](OC)[C@@H](C)[C@@H]2O[C@H](/C=C/C=C/C=C(\\C)C(=O)c3c(O)ccn(C)c3=O)[C@H](O)[C@@H]2O)[C@H](O)[C@H](O)C1(C)C", "activity change, negative = inhibition": "3.88% [at 15.3 µM] (inactive)"}, {"smiles": "Cn1c2ccc(NC(=O)c3ccccc3)cc2c(=O)n2nc(C(=O)O)cc12", "activity change, negative = inhibition": "11.7% (inactive)"}, {"smiles": "C=C[C@@]1(C)CCC2=C([C@H]1OC(C)=O)[C@H](OC(C)=O)CC1[C@](C)(C(=O)OC)CC[C@H](OC(C)=O)[C@]21C", "note": "(some centres not stated)", "activity change, negative = inhibition": "-2.86% (inactive)"}, {"smiles": "CC1=C2C3OC(=O)C(C)C3(O)CCC2(C)CCC1", "note": "(configuration not stated)", "activity change, negative = inhibition": "-2.12% [at 50 µM] (inactive)"}, {"smiles": "CC(C)(O)C1OC1C1=CC(=O)C2(C)OC2C1O", "note": "(configuration not stated)", "outcome": "inactive [at 50 µM]"}, {"smiles": "C=C1CCC2C(C)(C)CC(=O)CC2(C)C1CCC(C)CCO", "note": "(configuration not stated)", "activity change, negative = inhibition": "-12.4% [at 50 µM] (inactive)"}, {"smiles": "CC[C@@H]1[C@H]2CCCCN3C(=O)C[C@H]([C@@H]4[C@H]1OC(=O)[C@H]4C)[C@@H]23", "outcome": "inactive [at 50 µM]"}, {"smiles": "C=C1CCC2(C(=O)OC3OC(CO)C(O)C(O)C3O)CCC3(C)C(=CCC4C5(C)CCC(OC6OC(CO)C(OC7OC(C)C(O)C(O)C7O)C(OC7OCC(O)C(O)C7O)C6O)C(C)(C)C5CCC43C)C2C1", "note": "(configuration not stated)", "activity change, negative = inhibition": "3.14% [at 15.3 µM] (inactive)"}, {"smiles": "C[C@@H]1C[C@@H](O)[C@@]23CO[C@]2(CO)C[C@@H](O)CC3[C@@]12CC(c1ccoc1)OC2=O", "note": "(some centres not stated)", "activity change, negative = inhibition": "-1.77% (inactive)"}, {"smiles": "COc1cc(/C=C/C(=O)O[C@H]2[C@H](O)[C@@H](CO)O[C@@]2(CO)O[C@H]2O[C@H](CO)[C@@H](O)[C@H](O)[C@H]2O)cc(OC)c1O", "activity change, negative = inhibition": "-1.04% (inactive)"}, {"smiles": "C=CCc1cc(OC)c(OC(C)C(O)c2ccc(O)c(OC)c2)c(OC)c1", "note": "(configuration not stated)", "activity change, negative = inhibition": "-8.58% (inactive)"}, {"smiles": "COc1cc(C[C@@]2(O)CO[C@@H](c3ccc(O[C@@H]4O[C@H](CO)[C@@H](O)[C@H](O)[C@H]4O)c(OC)c3)[C@H]2CO)ccc1O", "activity change, negative = inhibition": "2.07% (inactive)"}, {"smiles": "O=C(OCC1=C[C@@H](O)[C@@H]2C=CO[C@@H](O[C@@H]3O[C@H](CO)[C@@H](O)[C@H](O)[C@H]3O)[C@H]12)c1ccc(O)cc1", "activity change, negative = inhibition": "2.31% (inactive)"}, {"smiles": "COc1cc(CC2COC(c3ccc(OC4OC(CO)C(O)C(O)C4O)c(OC)c3)C2CO)ccc1O", "note": "(configuration not stated)", "outcome": "inactive"}, {"smiles": "C=CC(C)(CC/C=C(\\C)C(=O)OC)OC1OC(COC(=O)CC(C)(O)CC(=O)O)C(O)C(O)C1O", "note": "(configuration not stated)", "activity change, negative = inhibition": "-2.7% (inactive)"}, {"smiles": "COC(=O)C1=COC(OC2OC(CO)C(O)C(O)C2O)C2C(C)C(OC(C)=O)C(OC(=O)c3ccccc3)C12", "note": "(configuration not stated)", "outcome": "inactive"}, {"smiles": "C=C1CCC2C(C)(C)CCC[C@]2(C)[C@H]1CC/C(C)=C/C(=O)O", "note": "(some centres not stated)", "activity change, negative = inhibition": "-16.5% [at 50 µM] (inactive)"}, {"smiles": "CCNC(=O)C1CC(F)(c2ccc(CN3CCCC3)c(F)c2)C1", "note": "(configuration not stated)", "activity change, negative = inhibition": "9.14% [at 50 µM] (inactive)"}, {"smiles": "COc1ccc(-c2ccn(CC[C@](C)(C(=O)NO)S(C)(=O)=O)c(=O)c2)c(F)c1", "activity change, negative = inhibition": "-3.71% [at 50 µM] (inactive)"}, {"smiles": "CCC(=O)N1CCc2cc(OC)c(O)cc2C1", "activity change, negative = inhibition": "2.38% [at 50 µM] (inactive)"}, {"smiles": "COc1cc(O[C@@H]2O[C@H](CO[C@H]3OC[C@](O)(CO)[C@H]3O)[C@@H](O)[C@H](O)[C@H]2O)cc(OC)c1O", "activity change, negative = inhibition": "-16.1% (inactive)"}, {"smiles": "C/C=C(\\C)C(=O)OCC1OC(OCC2OC(OC3(CO)OC(CO)C(O)C3O)C(O)C(O)C2O)C(O)C(O)C1O", "note": "(configuration not stated)", "activity change, negative = inhibition": "-3.89% [at 15.3 µM] (inactive)"}, {"smiles": "O=C(/C=C/c1ccc(O)cc1)O[C@@H]1C[C@@](O)(C(=O)O)C[C@@H](O)[C@@H]1O", "outcome": "inactive"}, {"smiles": "COc1cc([C@@H](O[C@@H]2O[C@H](CO)[C@@H](O)[C@H](O)[C@H]2O)[C@@H]2CO[C@H](c3ccc(O)c(OC)c3)[C@H]2CO)ccc1O", "activity change, negative = inhibition": "-4.51% (inactive)"}, {"smiles": "COc1cc(O)cc(C)c1C(=O)OC1C(CO)OC(n2ccc(=O)[nH]c2=O)C1OC(C)=O", "note": "(configuration not stated)", "activity change, negative = inhibition": "-1.43% (inactive)"}]}]}
